Measurements as given in PubChem BioAssay AID686979 (National Center for Advancing Translational Sciences (NCATS), 2013).
About 50,000 (12%) of roughly 420,000 compounds were called active. Another 26% or so got no clear call; they are omitted. Many of the other results were omitted from the sample, so actives are more common in it than they were. Unmarked numbers belong to inactive results. Calls follow the shape of the dose curve; as a rule, active = well fitted inhibition curve with a large enough effect; inconclusive = small, poorly fitted or top-dose-only effect; inactive = flat fitted curve, though single readings scatter.

Assay: qHTS for Inhibitors of human tyrosyl-DNA phosphodiesterase 1 (TDP1): qHTS in cells in presence of CPT; also: nearly all actives have a fitted effect of over 55% in size
Settings: chicken DT40 Tdp1-/-;hTDP1 cells + 20 nM CPT, ATP luminescence, 48 h; series mostly up to 46.2 µM; activity change, negative = growth inhibition: at the top concentration
Method in brief: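 Chicken DT40 Tdp1-/- cells complemented with human TDP1, 400 cells/well, exposed to compounds plus 20 nM camptothecin for at least 48 h at 37 C; viability read as ATP content by CellTiter-Glo luminescence.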
% is scaled to controls: 0 for no effect and ±100 for the full control effect; potency is read from the fitted curve at half-maximal effect.

SMILES	activity change, negative = growth inhibition	Potency
COc1ccc(-c2c(C)c3ccc(O)c(CN4CCN(C)CC4)c3oc2=O)cc1OC	-29.5%	
COc1ccc(CNC(=O)CN2CCC(n3nnc4cc(F)ccc43)CC2)cc1	6.39%	
O=C(CN1C(=O)S/C(=C\c2ccccc2F)C1=O)NCCCn1ccnc1	-17.7%	
CN1C(=O)c2ccc(C(=O)Nc3ccc(Br)cn3)cc2C1=O	-2.38%	
O=C(Nc1cc(-c2nc3ccccc3o2)ccc1Cl)c1cc([N+](=O)[O-])ccc1N1CCOCC1	-23.5%	
Cc1ccc(N2C(=O)C(Cc3ccccc3)NC2=S)cc1 (stereo not given)	-29.4%	
Cc1cc(C)cc(OCC(=O)NC(C)c2ccccc2)c1 (stereo not given)	-1.12%	
O=c1cc(CO)oc(C(Nc2cccc(C(F)(F)F)c2)c2ccccn2)c1O (stereo not given)	1.12%	
Cc1ccc(OCC(=O)Nc2ccc3oc(=O)ccc3c2)cc1C	-0.987%	
CC1CCN(CCCn2c(SCC(=O)NC3CCCC3)nc3ccccc3c2=O)CC1	8.67%	
O=C(NCCc1ccccn1)c1nc(Cn2cc([N+](=O)[O-])cn2)no1	5.17%	
CSc1ccc(NC(=O)Cn2nnnc2-c2ccccc2F)cc1	4.04%	
C[n+]1cccc(C(=O)O)c1	-7.01%	
COc1ccccc1CNC(=O)CCCCn1c(=O)c2ccccc2n(CC(=O)Nc2cc(Cl)ccc2C)c1=O		18.4 µM (active)
CCOC(=O)c1cc(OC(=O)c2ccccc2Cl)n(-c2ccccc2)n1	-13.5%	
COc1ccccc1CNC(=O)COC(=O)CNS(=O)(=O)c1ccc(NC(C)=O)cc1	8.96%	
Cc1ccc(S(=O)(=O)Nc2ccc3ncccc3c2)cc1		10.3 µM (active)
CCN(CC)S(=O)(=O)c1ccc(N2CCCC2)c(NC(=O)c2ccc([N+](=O)[O-])o2)c1		23.1 µM (active)
CCOC(=O)Cn1c2c(c(-c3ccccc3OC)cc1=O)CCCC2	5.73%	
COc1cc(C)ccc1OCCSc1nc2ccc(NC(=O)c3ccc(C)cc3)cc2s1	-27.4%	
CCCNC(=O)C1(C)CCCN(C(=O)c2cccc(OC(C)=O)c2C)C1 (stereo not given)	-1.02%	
COc1cc(NS(=O)(=O)c2ccc3ccccc3c2)c2ncccc2c1		8.2 µM (active)
O=S(=O)(c1ccc(Br)cc1)N1CCC(c2nc3ccccc3[nH]2)CC1		18.4 µM (active)

SMILES	activity change, negative = growth inhibition	Potency
COc1cc(NC(=O)CN2CCN(S(=O)(=O)c3ccc(Br)cc3)CC2)cc(OC)c1	-4.27%	
CCOC(=O)c1c(NC(=O)CCl)sc(C(=O)N(CC)CC)c1C		13 µM (active)
OCCNc1nc(Nc2ccc(Cl)c(Cl)c2)nc2ccccc12		18.4 µM (active)
COC(=O)C[C@@H]1C=C[C@@H](NS(=O)(=O)c2cccc(OC)c2)[C@@H](CO)O1	3.28%	
CN(Cc1ccccc1)c1ncnc2onc(-c3ccc(F)cc3)c12		23.1 µM (active)
C=CCO/N=C/C1=C(O)C(C(=O)OC)C(C)(C)CC1=O (stereo not given)	3.24%	
O=C(/C=C/[C@H]1O[C@@H](n2ccc(=O)[nH]c2=O)[C@H](O)[C@@H]1O)NCc1ccccn1	2.63%	
COC(C/C=C/C(=O)[C@@H](C)OCc1ccccc1)OC		18.4 µM (active)
Cc1nc([N+](=O)[O-])cn1CC(=O)Nc1ccc2c(c1)OCO2	29%	
CN(c1ccc(O)cc1)c1nc(-c2cccnc2)cs1	-24.2%	
CC(Sc1nnc(-c2cccs2)n1C1CC1)C(=O)NCC1CCCO1 (stereo not given)	-10.3%	
COC(=O)c1cccc(C(=O)N2CCCC(Nc3ccc4c(c3)OCCO4)C2)c1 (stereo not given)	-15.5%	
CC1CCCC(C)N1C(=O)CSc1nnnn1C1CCCC1 (stereo not given)	-3.92%	
COc1ccc(C(=O)OCC(=O)c2ccc(Cl)s2)c(OC)c1OC	-13.5%	
O=C(CN1CCN(Cc2ccccc2)CC1)NC(c1ccccc1)c1ccccc1		14.6 µM (active)
CCOC(=O)C1CCN(Cc2ccc(-c3ccccc3)cc2)CC1	6.78%	
O=C(CSc1n[nH]c(=O)n1-c1ccccc1)Nc1ccccc1C(F)(F)F	-0.565%	
Cc1ccc(NC(=O)c2ccco2)cc1	16.3%	
O=C(CCc1ccccc1)Nc1cccc(-c2nnc(-c3ccco3)o2)c1		25.9 µM (active)
CC1CCCCC1NC(=O)Cn1c(=O)cnc2ccccc21 (stereo not given)	0.78%	
COc1ccc(S(=O)(=O)N2CCOCC2)cc1C(=O)NC1CCCCC1	-6.97%	
C=CCN(CC=C)S(=O)(=O)c1ccc(C(=O)Nc2nc3c(s2)CCc2ccccc2-3)cc1		16.4 µM (active)
CC(C)OCCCNC(=O)c1ccc(C2SCC(=O)N2Cc2ccco2)cc1 (stereo not given)	-1.03%	

SMILES	activity change, negative = growth inhibition	Potency
Cc1ccc(Nc2ncnc3c2cnn3C)c(C)c1	-27.3%	
CCn1c(CNC(=O)c2cc(OC)c(OC)c(OC)c2)cc2cc(C)ccc21		20.6 µM (active)
COc1ncc2nc(-c3ccc(Cl)cc3)c(=O)n(C)c2n1	1.69%	
CC1(C)C(C=C(Cl)Cl)C1C(=O)NC(O)C(=O)c1ccccc1 (stereo not given)	2.14%	
C/C(=N\NS(=O)(=O)c1ccc(Cl)cc1)c1ccc(NC(=O)c2ccco2)cc1	-3.84%	
CC(C)Cc1cc(C(=O)NCCc2ccccc2)no1	-26.4%	
CCOC(=O)NN1C(=O)c2ccccc2NC1c1cccc(O)c1 (stereo not given)	7.21%	
Cc1nc2cnc(Nc3ccccc3)nc2n(C[C@H]2CCCO2)c1=O	5.94%	
C/C(=N/NS(=O)(=O)c1ccccc1)c1ccc(NC(=O)C(F)(F)F)cc1	-2.7%	
CC[C@@H](C)[C@H](NC(=O)CCc1c(C)c2cc3c4c(oc3c(C)c2oc1=O)CCCC4)C(=O)O	-12.7%	
CCCC(C(=O)n1nc(C)cc1C)C(NS(=O)(=O)c1ccc(C)cc1)c1ccccc1 (stereo not given)		16.4 µM (active)
O=C1C(c2[nH]c3ccccc3c2O)=Nc2ccccc21	-24.8%	
Cc1cccc2c1N(CCOc1ccccc1)C(=O)C2=O		2.06 µM (active)
Cc1ccc(-c2nc(-c3ccncc3)no2)c(C)c1	-6.9%	
COC(=O)c1c(NC(=O)c2ccc(Cl)c(Cl)c2)sc2c1CCCC2	0.169%	
CC(=O)Nc1cccc(NC(=O)CSc2cn(CC(=O)N3CCCC3)c3ccccc23)c1	-26.7%	
O=C1c2ccccc2C(=O)c2c1cccc2N1CCN(C/C=C/c2ccccc2)CC1	-28.2%	
Cc1ccc(C(=O)N/N=C/c2cccc3ccccc23)cn1	14.6%	
COc1ccccc1Cn1c(=S)[nH]c2cc(C(=O)N3CCN(C)CC3)ccc2c1=O	-23.2%	
Cc1n[nH]c(=O)c2c(NC(=O)COC(=O)c3ncc(Cl)c(Cl)c3Cl)oc(C)c12	5.53%	
CC(C)NC(=O)C(c1ccc(F)cc1)N(C(=O)CCC(=O)Nc1ccccn1)c1ccccc1F (stereo not given)	3.64%	
COc1ccccc1C(=O)Nc1ccnn1C1CCN(C(=O)C(C)(C)C)CC1	-7.39%	
NS(=O)(=O)c1ccc(CNC(=O)c2cccc(Oc3ccccc3)c2)cc1	-12.6%	

SMILES	activity change, negative = growth inhibition	Potency
COc1ccc(C(=O)N2CCCC(C(=O)c3ccccc3OC)C2)cc1OC (stereo not given)	3.42%	
CCOC(=O)Cn1c(-c2cccnc2Cl)nc2ccccc21	0.835%	
Cc1ccc(C)c(OCCC(=O)OCC(=O)c2ccc3c(c2)NC(=O)CO3)c1	-8.45%	
O=C(NCCCO)/C(=C\C=C\c1ccccc1)NC(=O)c1ccccc1Cl	-12.1%	
CC(=O)Nc1cccc(-c2ccnc3c2CC(C)(C(=O)NCc2ccco2)O3)c1 (stereo not given)		1.03 µM (active)
COc1ccc(CCNC(=O)CN2C(=O)COc3ccc(S(=O)(=O)N4CCCC4)cc32)cc1OC	-11%	
Cc1cc(C)c(S(=O)(=O)Nc2c(C)n(C)n(-c3ccccc3)c2=O)cc1[N+](=O)[O-]	-4.05%	
Cc1ccc(S(=O)(=O)N2[C@@H](c3ccc(Br)cc3)C(C(=O)O)=C[C@H]2CC2CCCC2)cc1	3.8%	
O=c1c(/C=N/O)coc2ccc(Cl)cc12	14.6%	
O=S(=O)(NCCc1ccc(F)cc1)c1cccc2cccnc12	-15.1%	
COc1ccc(CNC(=O)c2cc3c(=O)[nH]c4ccc(C)cc4c3s2)c(OC)c1		16.4 µM (active)
CCOC(=O)c1nnn(CC(=O)NC(=O)Nc2ccccc2F)c1C(=O)OCC	-18.1%	
Cc1ccc(-c2nc3c(cnn3-c3ccccc3)c(=O)o2)cc1	-22.2%	
Cc1cccc(C)c1NC(=S)N1CCCCCC1	-7.74%	
O=c1c2ccccc2nc2n1C(CSCc1cccc(C(F)(F)F)c1)CS2 (stereo not given)		3.66 µM (active)
CCOC(=O)c1cccc(NC(=O)CCc2c(C)nc3ncnn3c2C)c1	3.12%	
Cc1cc(C(C)(C)C)cc(C)c1N	-4.73%	
Cc1ccc2c(c1)C(c1ccccc1)N(C(=O)c1ccc(F)cc1)CC(=O)N2 (stereo not given)	-4.21%	
N#Cc1cccc(-c2nc3cnc(N4CCNCC4)nc3n(C3CC3)c2=O)c1		5.17 µM (active)
Cc1ccc(CSc2nc(-c3ccccc3)c(C#N)c(=O)[nH]2)cc1	4.01%	
CC1C(=O)N(Cc2ccccc2)c2ccccc2N1C(=O)c1ccccc1 (stereo not given)		23.1 µM (active)
CC(Oc1ccc(Br)cc1)C(=O)NCC(c1ccco1)N1CCCCC1 (stereo not given)	-24.4%	
CC(NC(=O)c1ccccc1C(=O)O)c1ccc(-n2ccnc2)cc1 (stereo not given)	7.73%	

SMILES	activity change, negative = growth inhibition	Potency
CC(C#N)OC(=O)c1cccnc1SCC(=O)Nc1ccc2c(c1)OCO2 (stereo not given)	14.5%	
Brc1ccc(-c2csc(N/N=C/c3cccnc3)n2)cc1	-25%	
Nn1c(SCc2ccccc2)nnc1C1CCCCC1	13.1%	
COC(=O)c1sccc1NC(=O)c1ccc(Cl)cc1	-0.881%	
OC(c1ccc(Cl)c(F)c1)c1ncc(-c2ccccc2Cl)[nH]1 (stereo not given)	-20.4%	
Cc1c(CCOC(=O)CC23CC4CC(CC(C)(C4)C2)C3)sc[n+]1Cc1ccc([N+](=O)[O-])cc1		18.4 µM (active)
CCCCn1c(N)c(N(CCC(C)C)C(=O)c2ccc(COc3ccccc3)o2)c(=O)[nH]c1=O	-4%	
N#CC1(NC(=O)COC(=O)CSc2ccc(F)cc2)CCCCC1	-20.6%	
COc1nc(-c2ccc(Cl)cc2)ccc1-c1noc(-c2cccs2)n1	2.91%	
COc1cc(NS(=O)(=O)c2ccccc2)ccc1-n1nc(C)cc1C	-9.7%	
CCOc1cccc(C(=O)Nc2cnn(Cc3ccccc3)c2)c1	-15.9%	
COc1ccccc1CCNC(=O)CN1C(=O)NC2(CCCC2)C1=O	-0.37%	
COn1c(-c2ccc(Cl)cc2Cl)nc2ncccc21	-23.2%	
O=C(NC1CC(=O)N(c2ccc(Cl)cc2)C1)C1CCCC1 (stereo not given)	-4.39%	
COC(=O)c1sc(-c2ccc(C(C)(C)C)cc2)cc1NC(=O)/C=C/C(=O)O		4.61 µM (active)
CCc1nnc(NC(=O)c2cc(S(=O)(=O)N3CCN(CC)CC3)ccc2Cl)s1	4.17%	
O=C(NCC(=O)N(c1ccccc1)C(C(=O)NCC1CCCO1)c1ccccc1)c1cccs1 (stereo not given)	-0.896%	
CCC(C)NCCOCCOc1ccc(Br)cc1C (stereo not given)		14.6 µM (active)
COc1cc(CO)ccc1OCC(=O)Nc1cccc2ccccc12	-13.7%	
COc1cc(NC(=O)COC(=O)c2ccc([N+](=O)[O-])s2)cc(OC)c1OC	-26.9%	
Cn1c(CCN2CCN(c3ccccn3)CC2)nc2cc(NS(=O)(=O)c3ccc(F)cc3)ccc21		16.4 µM (active)
S=C(Cc1ccc(Cl)cc1)N1CCOCC1	-4.63%	
C=CCOc1ccccc1CNn1c(C)n[nH]c1=S	-15.9%	
